CtBP-E1A inh – CtBP/E1A binding inhibition | activity change, % (test concentration not listed) | AlphaScreen GST-E1A/His-CtBP binding, 1536-well; hits give low values | 0.49% of 340,000 active | AID 651724
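In 5 uL wells, 23 nL compound meets equimolar GST-E1A and His-CtBP (5X stock 125 nM each) for 2 h, 37 °C. Beads (5X, 50 ug/mL) then 1 h, 37 °C, dark.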
Six1-Eya2 blk – blocks human Six1 binding to Eya2; Q15475+O00167; AlphaScreen GST-Six1/His-Eya2 binding, biochemical; hits give low values; activity change, % (no concentration beside the values); 0.56% of 360,000 active
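Homogeneous AlphaScreen proximity assay pairing GST-Six1 with His-tagged Eya2 (added as 5X mix: 250 nM and 500 nM) in 50 mM Tris pH 8.0, 300 mM NaCl, 1 mM TCEP. Glutathione donor and nickel acceptor beads; 1 h, 37 °C, dark.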
L3MBTL1 block – inhibitors of human L3MBTL1. Q9Y468. AlphaScreen L3MBTL1–H3K9me1 peptide binding. Potency, µM (doses to about 57.1 µM), for inactives: top-dose activity, negative = inhibition, hits mostly inhibitors. 0.66% of 230,000 active. AID 485360; active = well fitted inhibition curve with a large enough effect; inconclusive = small, poorly fitted or top-dose-only effect; inactive = no such curve, though single readings can be large or run the other way; also: potency is read from the fitted curve at half-maximal effect; nearly all actives have a fitted effect of over 60% in size
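Read-out is AlphaScreen signal from streptavidin donor and nickel chelate acceptor beads (10 ug/mL final each) bridging L3MBTL1 (50 nM) and biotinylated K9-monomethylated H3(1-15) peptide (75 nM), after 30 min compound exposure at room temperature.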
KDM4E inh – inhibitors of human JMJD2E histone demethylase; AID 2147; JMJD2E catalytic domain, FDH-coupled NADH fluorescence (FDH is formaldehyde dehydrogenase); B2RXH2; 1.6% of 230,000 active; Potency, µM (doses to about 57.1 µM), without a hit: at the top dose activity change, negative = inhibition, actives largely listed as inhibitors; active = well fitted inhibition curve with a large enough effect, not every such curve was filed as active; inconclusive = small, poorly fitted or top-dose-only effect, or another doubt; inactive = no such curve, though single readings can be large or run the other way;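 also: potency is read from the fitted curve at half-maximal effect; 0% = wells with enzyme and -100% = buffer wells without enzyme; nearly all actives have a fitted effect of over 50% in size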
Target sequence (B2RXH2 1-337 limits assumed): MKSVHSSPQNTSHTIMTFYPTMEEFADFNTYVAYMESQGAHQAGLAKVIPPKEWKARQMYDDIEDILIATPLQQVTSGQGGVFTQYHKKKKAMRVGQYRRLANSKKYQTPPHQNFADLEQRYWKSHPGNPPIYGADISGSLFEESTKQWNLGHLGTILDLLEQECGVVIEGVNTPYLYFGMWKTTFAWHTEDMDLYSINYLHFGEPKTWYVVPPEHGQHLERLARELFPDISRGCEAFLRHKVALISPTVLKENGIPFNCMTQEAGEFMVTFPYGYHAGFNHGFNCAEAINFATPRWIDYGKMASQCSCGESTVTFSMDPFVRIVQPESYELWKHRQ
Numbers without * were called inactive; ? = inconclusive; . = no result given; [ ] = dose if it differs, or a comment. Shown is part of a subset that was picked to be rich in hits. Rule as the data show it, unless noted: active = activity change below about -65%; inconclusive = mostly about -30% to -63%; inactive = weaker than that. Unless noted, % is scaled to controls: 0 for no effect and ±100 for the full control effect.

SMILES | CtBP-E1A inh | Six1-Eya2 blk | L3MBTL1 block | KDM4E inh
Cc1ccc(C(=O)Oc2ccc(C(=O)COC(=O)C3CC(=O)N(Cc4ccco4)C3)cc2)cc1 (stereo not drawn) | ? | -85* | ? | 7%
O=[N+]([O-])c1cccc(/C=N/n2c(-c3cccnc3)n[nH]c2=S)c1 | -10 | -20 | 4% | ?
CC1CCC(NC(=O)C2CCN(S(=O)(=O)c3ccc4nc5c(c(C(=O)O)c4c3)CC(C)CC5)CC2)CC1 (stereo not drawn) | . | -5 | . | -17%
O=C(NC(c1ccc(Cl)cc1)c1cc(Cl)c2cccnc2c1O)c1cccnc1 (stereo not drawn) | -4 | -17 | 9% | 1%
CCn1c(C)nc2cc(C(=O)N/N=C(\C)c3ccc(OC)cc3O)ccc21 | -22 | -29 | -1% | 13µM*
C/C(=N\NC(=O)CN1CCN(S(=O)(=O)c2ccc(C)cc2)CC1)c1ccc(O)cc1 | -2 | 2 | -1% | 2%
O=c1c(OC2OC(CO)C(O)C(O)C2O)c(-c2ccc(O)c(O)c2)oc2cc(O)cc(O)c12 (stereo not drawn) | -1 | -22 | ? | 8.9µM*
CC(=O)c1ccc(OCCCC(=O)NNC(=O)c2ccccn2)cc1 | -70* | ? | 5% | .
CCC1CCCCN1Cc1cc(OC)c(O)c([N+](=O)[O-])c1 (stereo not drawn) | 3 | 1 | -1% | 1%
Cn1cccc1/C=N/NC(=O)C(O)c1ccccc1 (stereo not drawn) | -3 | -3 | . | 25µM*
CC(C)C(=O)N(c1cc2sc(=O)oc2c2ccccc12)S(=O)(=O)c1cccs1 | -16 | ? | . | 10µM*
Cc1ccsc1/C=N\NC(=O)c1cc(C(C)(C)C)[nH]n1 | 5 | 2 | 39% | 6%
CCOc1ccc(C(=O)CCNC(Cc2cnc[nH]2)C(=O)O)cc1 (stereo not drawn) | -66* | ? | -17% | -6%
N#CCCCS(=O)(=O)c1nnnn1-c1ccc(F)cc1Br | . | . | . | 5%
O=C(Nc1cccc(C(F)(F)F)c1)Oc1ccc(Cl)c2cccnc12 | -96* | -70* | 25µM* | ?
N#Cc1ccc(C(=O)OCCCc2cc3ccccc3c(=O)o2)cc1 | 15 | 10 | 13% | .
CC(C)NC(=O)C1(C)CN(S(C)(=O)=O)CC(=O)N1Cc1cccc(F)c1 (stereo not drawn) | -1 | 8 | . | .
C=CCC(C)(O)c1ccsc1 (stereo not drawn) | . | . | . | 6%
Cc1ccc(NCc2ccccc2OCc2ccccc2F)cc1 | -23 | -28 | . | 2%
C[C@@H]1CCCCO[C@@H](CN(C)C(=O)Cc2ccccc2)[C@@H](C)CN([C@H](C)CO)C(=O)c2cc(NC(=O)C3CCCCC3)ccc2O1 | 3 | 4 | . | .
Clc1cccc(-c2ccc(CNCc3ccccn3)o2)c1 | . | -16 | 22µM* | .
COc1ccc2c(c1)O[C@@H](c1ccc3c(c1)OCO3)[C@H](O)C2=O | . | . | . | 8%
CC1(c2ccccc2)NC(=O)N(CC(=O)Nc2nc(-c3ccccn3)cs2)C1=O (stereo not drawn) | ? | -91* | -17% | .
CCOC(=O)CCCNC(=O)N1CCc2nc(-c3ccc(OC)cc3C)c3c(c2C1)CO[C@@H](c1ccccc1)C3 | . | . | . | -6%[11.4 µM]
O=C(O)/C=C/C(=O)Nc1ccc2c(c1)C(=O)c1ccccc1C2=O | -23 | -67* | . | -13%
SMILES | CtBP-E1A inh | Six1-Eya2 blk | L3MBTL1 block | KDM4E inh
O=C(O)C1Nc2ccc(Br)cc2C2C=CCC12 (stereo not drawn) | . | -6 | . | .
O=C(O)c1ccc2cccc(O)c2n1 | -20 | -15 | 8% | 72%
[O-]/C(=C(\C(=S)Nc1cccc2ccccc12)[n+]1cccc(CO)c1)c1ccc(Cl)s1 | -12 | -8 | . | 13µM*
Oc1ccccc1/C=N/Nc1ccccc1 | 0 | -15 | -10% | -12%
C=CC[C@@](C(C)=O)(C(=O)OC)C(NC(=O)OC(C)(C)C)c1ccccc1 (stereo partly drawn) | . | . | . | 11%
COc1cccc(/C=N/Nc2cc(N3CCOCC3)ncn2)c1O | -94* | -91* | ? | .
CCNc1nc(NCC)n2c(SCC(=O)Nc3ccccc3)nnc2n1 | -1 | 3 | 8% | 25%
COc1ccc(NC(=O)C23CCC(C)(C(=O)O2)C3(C)C)cc1 (stereo not drawn) | 0 | -1 | . | 7%
O=C1c2cccc(NCCNCCO)c2C(=O)c2cccc(NCCNCCO)c21 | -7 | -71* | . | .
S=C(Nc1ccccc1)c1ccccn1 | -75* | -84* | . | -10%
S=c1[nH]nc(-c2cccnc2)n1/N=C/C=C/c1ccco1 | 3 | -4 | 22µM* | -19%
O=C(Nc1nc(-c2ccccn2)cs1)c1ccccc1-n1cnnn1 | -98* | -91* | 20µM* | ?
COc1ccc(OC(=O)/C=C/c2ccc([N+](=O)[O-])cc2)cc1 | -87* | -20 | . | .
NC(=O)c1cc[n+](CC(=O)c2ccc(NC(=O)c3ccccc3)cc2)cc1 | . | 1 | -1% | 13µM*
C#CCNCCS(=O)(=O)N(Cc1ccc(Br)cc1)[C@@H](C)C(=O)O | -6 | 1 | 8% | .
CCOc1ccccc1N1CCN(C/C=C/c2ccc(N(C)C)cc2)CC1 | ? | -77* | . | ?
COc1cc(C)c(C(=O)CSc2nnc(CNC(=O)c3ccco3)n2C)cc1C | -2 | 5 | . | .
CN1CCN(C(=O)C2=C[C@H](c3csc4ccccc34)C[C@H](OCc3ccc(CO)cc3)O2)CC1 | -6 | -2 | -5% | -14%
CSC1=NSC2=NC(=O)/C(=C/c3coc4ccc(O)cc4c3=O)C(=N)N12 | -6 | -67* | ? | ?
CC(=NNC(=S)N1CCC1)c1ccccn1 | -95* | -91* | . | .

Assay outcomes (PubChem)
